# Measured values taken from PubChem BioAssay (EPA / NIEHS).
# Records with an inconclusive call do not appear. The source holds several records for some structures; these can differ, active in one and inactive in another. Active and inactive are the calls of the source. How the source made its calls, unless noted: active means hit-call score of the fitted dose curve at least 0.9, where 1 is the maximum; inconclusive means response in the unintended direction; inactive means score below 0.9.
# Tests used:
# [1] = system: Sodium/Iodide Symporter (NIS), SLC5A5 (gene 6528); experiment: CPHEA_Stoker_NIS_Inhibition_RAIU: CPHEA's Radioactive Iodide Uptake (RAIU) Assay for Sodium/Iodide Symporter (NIS) Inhibition, Stoker and Laws Labs (AID 2283841)
# Outline: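 HEK293T cells stably expressing human NIS (hNIS-HEK293T-EPA) were exposed to test chemicals at 0.001–100uM (0.5% final DMSO) with 125I at a final 329pM in HBSS/10mM HEPES pH 7.4. After 2 hours at room temperature and ice-cold washes, intracellular 125I was counted as CPM and normalized to DMSO wells.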
# [2] = CPHEA_Stoker_NIS_Cytotoxicity: Cytotoxicity Assessment for CPHEA's Radioactive Iodide Uptake (RAIU) Assay for Sodium/Iodide Symporter (NIS) Inhibition, Stoker and Laws Labs (AID 2283897);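 on AC50: active means loss of ATP signal versus DMSO meaning cytotoxicity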
# Outline: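 hNIS-HEK293T-EPA human kidney cells were exposed for 2 hours at room temperature to test chemicals (0.001–100uM, 0.5% final DMSO) in HEPES-buffered HBSS, pH 7.4. Viability was read as ATP content by luciferase bioluminescence, loss of signal versus DMSO.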
# [3] = biological target: zebrafish Thyroid Hormone Receptor beta (TRb), thrb (gene 30607) (UniProt Q9PVE4); experiment: ATG_zfTRb_XSP2: Attagene TRANS-FACTORIAL Multi-Species (XSP1) HepG2 Assay for zebrafish Thyroid Hormone Receptor beta (TRb) (AID 2283836);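 on AC50: potency for induction of reporter signal above DMSO so agonist direction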
# Chain of zebrafish Thyroid Hormone Receptor beta (TRb), thrb (gene 30607) (Q9PVE4 whole entry, looked up): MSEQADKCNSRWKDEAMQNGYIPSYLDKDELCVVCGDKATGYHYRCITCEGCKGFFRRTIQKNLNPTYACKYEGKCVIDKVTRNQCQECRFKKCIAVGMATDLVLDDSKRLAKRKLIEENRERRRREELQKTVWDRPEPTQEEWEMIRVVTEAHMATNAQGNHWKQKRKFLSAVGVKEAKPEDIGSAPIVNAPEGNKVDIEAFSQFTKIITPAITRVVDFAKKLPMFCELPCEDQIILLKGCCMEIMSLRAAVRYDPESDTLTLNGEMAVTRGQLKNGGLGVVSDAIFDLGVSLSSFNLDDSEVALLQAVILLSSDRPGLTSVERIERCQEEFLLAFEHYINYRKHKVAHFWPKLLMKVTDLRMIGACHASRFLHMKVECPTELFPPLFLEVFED
# Outline: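 Multiplexed trans-activation in HepG2 cells, 24 h treatment, with reporter mRNA read by RT-PCR and capillary electrophoresis. Gain-of-signal against DMSO.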
# [4] = ATG_XTT_Cytotoxicity_XSP2: Cytotoxicity Assessment in the Attagene TRANS-FACTORIAL Multi-Species (XSP2) HepG2 Assay (AID 2283837)
# Outline: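 XTT-based cell number read-out in human HepG2 liver cells carrying transfected reporter units, measured 24 h after chemical dosing. Activity is signal loss versus DMSO baseline.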
# [5] = biological target: human Thyroid hormone Receptor alpha (TRa), THRA (gene 7067) (UniProt P10827); experiment: ATG_hTRa_XSP2: Attagene TRANS-FACTORIAL Multi-Species (XSP2) HepG2 Assay for human Thyroid hormone Receptor alpha (TRa) (AID 2283838)
# Chain of human Thyroid hormone Receptor alpha (TRa), THRA (gene 7067) (P10827 whole entry, looked up): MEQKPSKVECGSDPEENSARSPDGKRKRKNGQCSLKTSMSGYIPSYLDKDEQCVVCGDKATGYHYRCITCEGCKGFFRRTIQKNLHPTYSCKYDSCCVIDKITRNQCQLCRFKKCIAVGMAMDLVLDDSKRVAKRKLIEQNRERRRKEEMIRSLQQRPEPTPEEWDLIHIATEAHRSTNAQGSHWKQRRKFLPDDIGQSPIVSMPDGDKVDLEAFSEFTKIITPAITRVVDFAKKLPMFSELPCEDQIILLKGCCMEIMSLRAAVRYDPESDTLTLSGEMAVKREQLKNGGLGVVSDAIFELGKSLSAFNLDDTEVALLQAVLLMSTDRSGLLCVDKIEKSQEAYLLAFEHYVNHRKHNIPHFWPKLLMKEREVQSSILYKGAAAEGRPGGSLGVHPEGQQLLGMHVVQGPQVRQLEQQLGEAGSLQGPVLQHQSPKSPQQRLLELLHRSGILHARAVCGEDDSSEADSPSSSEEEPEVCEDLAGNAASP
# Procedure: ATG_XSP2_multi-species_TRANS is a cell-based, multiplexed assay created by modifying the existing Attagene TRANS-FACTORIAL system to include a panel of nuclear receptors from some or all the following species: human (Homo sapiens), mouse (Mus musculus), frog (Xenopus laevis), zebrafish (Danio rerio), chicken (Gallus gallus), and turtle (Chrysemys picta). The ECOTOX-FACTORIAL format uses HepG2, a human liver cell line, with measurements taken at 24 hours after chemical dosing in a 24-well plate. Xsp2 included 3 nM 6-alpha-fluorotestosterone and 1.5 nM norgestrel to stimulate the androgen receptor.ATG_hTRa_XSP2 is one of 29 assay components measured or calculated from the ATG_XSP2_multi-species_TRANS assay. It is designed to make measurements of mRNA induction, a form of inducible reporter, as detected with fluorescence intensity signals by Reverse transcription polymerase chain reaction (RT-PCR) and Capillary electrophoresis technology.The assay endpoint ATG_hTRa_XSP2 was analyzed in the positive analysis fitting direction relative to DMSO as the negative control and baseline of activity. Using a type of inducible reporter, measures of mRNA for gain-of-signal activity can be used to understand the reporter gene at the transcription factor-level as they relate to the gene TR. Furthermore, this assay endpoint can be referred to as a primary readout, because this assay has produced multiple assay endpoints where this one serves a reporter gene function. To generalize the intended target to other relatable targets, this assay endpoint is annotated to the nuclear receptor intended target family, where the subfamily is non-steroidal.
# Human liver HepG2 cells are transiently transfected with multiple reporter transcription units (MRTUs) in 6-well plates using FuGene 6 reagent (Roche; 3 ml FuGene/1 mg DNA). The MRTU constructs are regulated by a cis-regulating element (promoter). […] A major difference between the CIS and TRANS system is that in CIS activities of endogenous TFs are measured, whereas the TRANS assay evaluates changes in activities of exogenous, chimeric NR-Gal4 proteins. […] At the end of 24 hour incubation, total RNA was isolated using TriZol reagent (Invitrogen). The isolated RNA is then reverse-transcribed using oligo(dT) primer and Mo-MLV reverse transcriptase (Invitrogen) with DNAse I (Ambion) treatment for 30 min. The one-tenth of the produced cDNA was amplified by PCR using Taq DNA polymerase (Invitrogen) and two reporter sequence-specific primers. The PCR products were fluorescently labeled by primer extension with 6-arboxyfluorescein (6-FAM) 5'-labeled reporter sequence-specific primer (2 min at 95 C, 20 s at 68 C and 10 min at 72 C) and these products were digested with 5U of HpaI (New England Biolabs) for 2h at 37 C. The fragments were purified using Qiaquick PCR columns (Qiagen), analyzed on an ABI 3130xL genetic analyzer (Applied Biosystems) with peak positions identified by using a set of X-rhodamine (ROX)-labeled MapMarker1000 molecular weight standards (BioVentures). The raw capillary electrophoresis data was processed using Attagraph software (Attagene).
# [6] = biological target: frog Thyroid hormone Receptor alpha (TRa), thra-a (gene 397942) (UniProt P15204); experiment: ATG_frTRa_XSP2: Attagene TRANS-FACTORIAL Multi-Species (XSP2) HepG2 Assay for frog Thyroid hormone Receptor alpha (TRa) (AID 2283839);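 on AC50: AC50 reflects induction of frog TRa-driven reporter mRNA above DMSO baseline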
# Chain of frog Thyroid hormone Receptor alpha (TRa), thra-a (gene 397942) (P15204 whole entry, looked up, the tested form may be a part): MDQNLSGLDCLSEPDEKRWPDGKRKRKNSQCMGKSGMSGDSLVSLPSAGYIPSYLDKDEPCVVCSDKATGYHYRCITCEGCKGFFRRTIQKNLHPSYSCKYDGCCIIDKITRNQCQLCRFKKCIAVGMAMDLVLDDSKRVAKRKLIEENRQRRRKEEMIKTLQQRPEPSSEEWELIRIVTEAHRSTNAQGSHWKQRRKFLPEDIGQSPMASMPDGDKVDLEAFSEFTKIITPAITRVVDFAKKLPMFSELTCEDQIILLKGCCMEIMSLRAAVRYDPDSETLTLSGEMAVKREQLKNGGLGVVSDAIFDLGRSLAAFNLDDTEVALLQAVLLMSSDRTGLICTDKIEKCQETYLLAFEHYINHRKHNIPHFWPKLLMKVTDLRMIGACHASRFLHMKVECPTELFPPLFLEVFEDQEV
# Outline: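 Reporter transcripts were measured by RT-PCR with capillary electrophoresis after 24 h dosing of HepG2 carrying transiently transfected multi-reporter units, including a chimeric frog TRa-GAL4 construct. Activity was taken as increase over DMSO vehicle.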
# [7] = biological target: human Thyroid hormone Receptor beta (TRb), THRB (gene 7068) (UniProt P10828); experiment: ATG_hTRb_XSP2: Attagene TRANS-FACTORIAL Multi-Species (XSP2) HepG2 Assay for human Thyroid hormone Receptor beta (TRb) (AID 2283840);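 further: actives raise reporter mRNA so potency reflects agonist-like gain of signal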
# Chain of human Thyroid hormone Receptor beta (TRb), THRB (gene 7068) (P10828 whole entry, looked up, the tested form may be a part): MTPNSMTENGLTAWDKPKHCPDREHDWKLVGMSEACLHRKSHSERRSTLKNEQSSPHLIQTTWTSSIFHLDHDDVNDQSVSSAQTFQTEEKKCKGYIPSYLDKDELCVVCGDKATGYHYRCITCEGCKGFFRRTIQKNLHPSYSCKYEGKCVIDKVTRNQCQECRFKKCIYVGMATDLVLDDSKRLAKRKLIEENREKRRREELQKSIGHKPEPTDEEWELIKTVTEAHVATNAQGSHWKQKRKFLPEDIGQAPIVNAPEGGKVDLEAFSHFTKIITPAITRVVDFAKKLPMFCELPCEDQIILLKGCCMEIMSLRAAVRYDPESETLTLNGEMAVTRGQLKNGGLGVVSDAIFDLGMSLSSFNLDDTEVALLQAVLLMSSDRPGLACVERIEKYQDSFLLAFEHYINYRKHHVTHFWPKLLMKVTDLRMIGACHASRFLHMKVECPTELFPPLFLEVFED
# Outline: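 Activity of exogenous human TRb–Gal4 fusion measured by reporter mRNA from RT-PCR and capillary electrophoresis, 24 h after dosing transfected HepG2. 6-alpha-fluorotestosterone (3 nM) and norgestrel (1.5 nM) present. Gain-of-signal fit relative to DMSO.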
# [8] = CEETOX_H295R_11DCORT_noMTC: CeeTox H295R High-throughput Steroidogenesis Assay for 11-Deoxycortisol (11DCORT), maximum tolerated concentration (MTC) filtered results only (AID 2283911; active means hit-call score of the fitted dose curve at least 0.9, where 1 is the maximum; inactive means score below 0.9); details: actives raise or lower the signal
# Outline: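 Values carry no filtering for maximum tolerated concentration: medium from forskolin-primed (10 uM, 48 h) H295R cells after 48 h chemical exposure (0.1% DMSO) was MTBE-extracted, and 11-deoxycortisol quantified by reverse-phase HPLC-MS/MS. Fitting was bidirectional against DMSO.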
# [9] = CEETOX_H295R_OHPREG_noMTC: CeeTox H295R High-throughput Steroidogenesis Assay for OH-Pregnenolone (OHPREG), maximum tolerated concentration (MTC) filtered results only (AID 2283912; active means hit-call score of the fitted dose curve at least 0.9, where 1 is the maximum; inactive means score below 0.9); details: actives raise or lower the signal
# Outline: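 H295R; 10 uM forskolin 48 h pre-stim; test cpd in DMSO (0.1% final) 48 h; media MTBE-extracted, HPLC-MS/MS for OH-pregnenolone; bidirectional fit vs DMSO; no MTC (MTT) filtering.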
# [10] = CEETOX_H295R_OHPROG_noMTC: CeeTox H295R High-throughput Steroidogenesis Assay for OH-Progesterone (OHPROG), maximum tolerated concentration (MTC) filtered results only (AID 2283914; active means hit-call score of the fitted dose curve at least 0.9, where 1 is the maximum; inactive means score below 0.9); details: actives raise or lower the signal
# Outline: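 Medium hormone measured by reverse-phase C18 HPLC with positive electrospray MS/MS after MTBE liquid-liquid extraction. Cells had 48 h forskolin (10 uM) prestimulation, then 48 h chemical dosing. Gain or loss of signal fitted relative to DMSO baseline.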
compound,measurement,setting,value
OC[C@H]1O[C@@H]2O[C@H]3[C@H](O)[C@@H](O)[C@@H](O[C@H]4[C@H](O)[C@@H](O)[C@@H](O[C@H]5[C@H](O)[C@@H](O)[C@@H](O[C@H]6[C@H](O)[C@@H](O)[C@@H](O[C@H]7[C@H](O)[C@@H](O)[C@@H](O[C@H]8[C@H](O)[C@@H](O)[C@@H](O[C@H]9[C@H](O)[C@@H](O)[C@@H](O[C@H]1[C@H](O)[C@H]2O)O[C@@H]9CO)O[C@@H]8CO)O[C@@H]7CO)O[C@@H]6CO)O[C@@H]5CO)O[C@@H]4CO)O[C@@H]3CO,outcome,[1],inactive
same,outcome,[2],inactive
Oc1ccc2cc(SSc3ccc4cc(O)ccc4c3)ccc2c1,AC50,[3],154 µM (active)
same,outcome,[3],inactive
same,outcome,[4],inactive
same,AC50,[5],132 µM (active)
same,outcome,[5],inactive
same,AC50,[6],160 µM (active)
same,outcome,[6],inactive
same,AC50,[7],100 µM (active)
same,outcome,[7],inactive
CCCCC(CC)COC(=O)c1ccc(O)cc1 (stereo unspecified),outcome,[3],inactive
same,outcome,[6],inactive
same,outcome,[7],inactive
same,AC50,[1],10.4 µM (active)
same,AC50,[2],83.9 µM (active)
CCCCCCCCc1ccc(S(=O)(=O)O)cc1,outcome,[1],inactive
same,outcome,[2],inactive
OCC#CCO,outcome,[1],inactive
same,outcome,[2],inactive
CCCCCCC(=O)c1ccccc1,outcome,[1],inactive
same,outcome,[2],inactive
Clc1ccc(C(c2ccccc2Cl)C(Cl)Cl)cc1 (stereo unspecified),outcome,[3],inactive
same,AC50,[4],100 µM (active)
same,outcome,[5],inactive
same,outcome,[6],inactive
same,outcome,[7],inactive
same,outcome,[1],inactive
same,outcome,[2],inactive
CC=Cc1ccc(OC)c(OC)c1,outcome,[8],inactive
same,outcome,[9],inactive
same,outcome,[10],inactive
CCOC(=O)[C@@H](C)Oc1ccc(Oc2nc3ccc(Cl)cc3o2)cc1,outcome,[1],inactive
same,outcome,[2],inactive
CCCCCCCCCCCCN1CCCCCC1=O,outcome,[1],inactive
same,outcome,[2],inactive
